What was measured:
Assay in all cases: log2 ratio of Biotin-Ahx-Ub-VS probe labelling (fragment/DMSO); higher = less target engagement (more negative = stronger competition), active = hit call of the paper (q ≤ 0.05, log2 ratio ≤ -1)
Conditions in all cases: compound concentration: 200 uM; treatment time: 3 h
USP19 = target: T1, USP19 (UniProt O94966)
T1 sequence (whole entry): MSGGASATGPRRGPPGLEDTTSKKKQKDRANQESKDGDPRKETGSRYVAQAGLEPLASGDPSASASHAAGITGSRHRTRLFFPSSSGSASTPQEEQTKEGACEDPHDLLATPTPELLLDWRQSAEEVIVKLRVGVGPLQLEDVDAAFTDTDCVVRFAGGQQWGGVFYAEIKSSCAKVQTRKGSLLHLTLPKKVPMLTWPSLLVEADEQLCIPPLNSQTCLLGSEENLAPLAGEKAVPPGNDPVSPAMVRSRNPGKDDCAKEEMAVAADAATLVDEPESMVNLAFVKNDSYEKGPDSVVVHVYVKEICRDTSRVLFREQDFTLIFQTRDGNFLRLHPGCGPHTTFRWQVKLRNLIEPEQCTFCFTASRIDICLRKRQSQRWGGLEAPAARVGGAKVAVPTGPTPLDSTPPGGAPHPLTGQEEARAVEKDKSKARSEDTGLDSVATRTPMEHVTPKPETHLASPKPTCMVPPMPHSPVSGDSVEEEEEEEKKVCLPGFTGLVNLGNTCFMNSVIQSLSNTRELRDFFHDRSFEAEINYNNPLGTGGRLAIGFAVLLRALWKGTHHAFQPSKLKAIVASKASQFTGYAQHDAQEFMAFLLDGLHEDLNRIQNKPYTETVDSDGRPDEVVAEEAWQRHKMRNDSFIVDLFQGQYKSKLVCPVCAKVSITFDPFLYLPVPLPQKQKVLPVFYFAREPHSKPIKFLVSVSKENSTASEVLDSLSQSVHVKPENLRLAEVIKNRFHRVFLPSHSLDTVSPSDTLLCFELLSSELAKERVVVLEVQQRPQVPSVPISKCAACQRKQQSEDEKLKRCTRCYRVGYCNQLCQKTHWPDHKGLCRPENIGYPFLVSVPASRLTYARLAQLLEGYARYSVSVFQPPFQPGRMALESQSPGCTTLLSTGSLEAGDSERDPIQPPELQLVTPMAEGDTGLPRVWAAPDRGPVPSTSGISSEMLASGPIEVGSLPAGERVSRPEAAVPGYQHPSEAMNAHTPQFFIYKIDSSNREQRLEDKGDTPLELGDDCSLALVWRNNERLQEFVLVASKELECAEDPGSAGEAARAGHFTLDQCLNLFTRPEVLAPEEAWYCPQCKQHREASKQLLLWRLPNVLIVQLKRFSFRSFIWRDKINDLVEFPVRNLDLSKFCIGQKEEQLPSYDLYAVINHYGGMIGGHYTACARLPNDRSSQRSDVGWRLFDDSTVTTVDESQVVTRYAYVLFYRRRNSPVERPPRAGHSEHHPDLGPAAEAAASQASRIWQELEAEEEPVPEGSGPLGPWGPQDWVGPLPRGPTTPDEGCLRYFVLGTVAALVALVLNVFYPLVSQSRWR
Method in brief: (§1)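 HEK293T lysate (495 µg per sample, in Tris/CHAPS/IGEPAL buffer with protease inhibitors) was exposed in triplicate for 3 h to fragment at 200 µM or to vehicle, then to Biotin-Ahx-Ub-VS at 0.5 µM final for 1 h. Labelled DUBs were enriched on NeutrAvidin, digested with LysC and trypsin, and analysed by diaPASEF LC-MS/MS. Spectronaut label-free quantities were normalised to the global median, and values are average log2 ratios of fragment over vehicle from an unpaired t-test. Only proteins with ≥2 unique peptides were used.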

USP22 = target: T2, USP22 (UniProt Q9UPT9)
T2 sequence (whole entry): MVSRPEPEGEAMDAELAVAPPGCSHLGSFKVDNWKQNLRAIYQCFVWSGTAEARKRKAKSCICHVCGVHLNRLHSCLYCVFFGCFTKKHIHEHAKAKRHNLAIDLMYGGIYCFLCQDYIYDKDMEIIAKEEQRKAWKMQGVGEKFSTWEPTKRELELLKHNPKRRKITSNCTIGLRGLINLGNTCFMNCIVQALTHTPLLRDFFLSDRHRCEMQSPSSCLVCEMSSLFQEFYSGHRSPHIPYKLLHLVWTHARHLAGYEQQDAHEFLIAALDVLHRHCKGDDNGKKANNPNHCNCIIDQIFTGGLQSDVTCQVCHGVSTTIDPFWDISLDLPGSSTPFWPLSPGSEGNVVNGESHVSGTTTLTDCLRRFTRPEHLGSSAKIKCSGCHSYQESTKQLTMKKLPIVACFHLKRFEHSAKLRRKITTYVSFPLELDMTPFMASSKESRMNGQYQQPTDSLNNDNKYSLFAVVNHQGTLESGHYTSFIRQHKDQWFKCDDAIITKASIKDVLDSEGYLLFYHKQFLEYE
Method in brief: as §1

USP24 = USP24 (UniProt Q9UPU5)
Method in brief: as §1

USP25 = target: T3, USP25 (UniProt Q9UHP3)
T3 sequence (whole entry): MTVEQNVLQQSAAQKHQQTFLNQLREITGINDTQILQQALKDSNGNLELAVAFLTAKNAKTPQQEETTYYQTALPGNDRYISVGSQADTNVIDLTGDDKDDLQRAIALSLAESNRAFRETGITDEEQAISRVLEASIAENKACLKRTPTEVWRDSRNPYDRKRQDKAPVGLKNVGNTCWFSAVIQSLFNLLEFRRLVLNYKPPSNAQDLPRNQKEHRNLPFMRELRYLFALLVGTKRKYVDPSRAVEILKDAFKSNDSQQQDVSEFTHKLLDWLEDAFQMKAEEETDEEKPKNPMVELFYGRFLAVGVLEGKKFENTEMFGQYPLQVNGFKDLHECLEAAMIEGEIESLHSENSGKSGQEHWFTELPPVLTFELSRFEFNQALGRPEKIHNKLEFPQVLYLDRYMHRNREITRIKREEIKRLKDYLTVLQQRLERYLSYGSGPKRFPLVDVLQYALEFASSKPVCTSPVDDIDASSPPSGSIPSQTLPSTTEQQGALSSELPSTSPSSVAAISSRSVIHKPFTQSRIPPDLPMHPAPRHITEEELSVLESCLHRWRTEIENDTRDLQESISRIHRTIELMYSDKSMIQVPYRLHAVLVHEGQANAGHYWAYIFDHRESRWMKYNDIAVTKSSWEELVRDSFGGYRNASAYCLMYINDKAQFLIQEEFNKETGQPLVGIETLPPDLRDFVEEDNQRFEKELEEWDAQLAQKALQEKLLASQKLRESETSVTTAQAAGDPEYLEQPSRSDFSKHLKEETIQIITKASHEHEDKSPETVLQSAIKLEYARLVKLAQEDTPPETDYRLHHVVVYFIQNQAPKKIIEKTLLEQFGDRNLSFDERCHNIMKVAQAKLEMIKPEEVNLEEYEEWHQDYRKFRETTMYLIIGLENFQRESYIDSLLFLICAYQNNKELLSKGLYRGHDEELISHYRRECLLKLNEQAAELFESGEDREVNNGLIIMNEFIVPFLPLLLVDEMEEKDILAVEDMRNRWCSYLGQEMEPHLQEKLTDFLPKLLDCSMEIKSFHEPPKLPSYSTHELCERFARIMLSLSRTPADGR
Method in brief: as §1

USP28 = target: T4, USP28 (UniProt Q96RU2)
T4 sequence (whole entry): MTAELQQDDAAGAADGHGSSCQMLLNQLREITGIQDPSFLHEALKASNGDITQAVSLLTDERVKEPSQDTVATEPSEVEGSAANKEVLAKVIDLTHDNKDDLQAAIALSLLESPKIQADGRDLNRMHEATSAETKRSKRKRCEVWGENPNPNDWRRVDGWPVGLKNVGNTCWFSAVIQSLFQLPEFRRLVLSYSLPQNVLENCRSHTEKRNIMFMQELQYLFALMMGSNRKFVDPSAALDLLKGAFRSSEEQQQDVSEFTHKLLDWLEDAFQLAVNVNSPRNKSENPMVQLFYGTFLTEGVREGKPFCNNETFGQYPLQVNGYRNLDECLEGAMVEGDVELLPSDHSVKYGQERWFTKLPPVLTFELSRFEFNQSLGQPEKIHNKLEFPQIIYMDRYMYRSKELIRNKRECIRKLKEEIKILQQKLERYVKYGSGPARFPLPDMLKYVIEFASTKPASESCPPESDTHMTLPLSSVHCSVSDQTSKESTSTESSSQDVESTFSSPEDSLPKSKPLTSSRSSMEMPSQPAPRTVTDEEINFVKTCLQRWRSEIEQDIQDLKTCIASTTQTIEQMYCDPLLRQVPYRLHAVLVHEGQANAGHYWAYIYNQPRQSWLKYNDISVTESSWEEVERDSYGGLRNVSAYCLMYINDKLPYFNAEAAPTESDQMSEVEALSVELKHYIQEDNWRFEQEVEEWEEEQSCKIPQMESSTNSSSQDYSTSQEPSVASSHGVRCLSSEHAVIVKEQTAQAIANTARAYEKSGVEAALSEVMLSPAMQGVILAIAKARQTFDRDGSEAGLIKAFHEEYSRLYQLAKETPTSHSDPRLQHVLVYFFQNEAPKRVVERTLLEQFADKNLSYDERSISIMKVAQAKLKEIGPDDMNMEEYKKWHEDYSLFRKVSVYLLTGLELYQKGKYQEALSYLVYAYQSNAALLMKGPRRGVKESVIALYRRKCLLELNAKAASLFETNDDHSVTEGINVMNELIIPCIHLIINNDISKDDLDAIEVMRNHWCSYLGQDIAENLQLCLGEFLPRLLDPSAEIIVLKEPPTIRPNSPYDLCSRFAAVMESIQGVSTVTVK
Method in brief: as §1

Measured: log2 ratio of Biotin-Ahx-Ub-VS probe labelling

Chain of USP24 (Q9UPU5 whole entry): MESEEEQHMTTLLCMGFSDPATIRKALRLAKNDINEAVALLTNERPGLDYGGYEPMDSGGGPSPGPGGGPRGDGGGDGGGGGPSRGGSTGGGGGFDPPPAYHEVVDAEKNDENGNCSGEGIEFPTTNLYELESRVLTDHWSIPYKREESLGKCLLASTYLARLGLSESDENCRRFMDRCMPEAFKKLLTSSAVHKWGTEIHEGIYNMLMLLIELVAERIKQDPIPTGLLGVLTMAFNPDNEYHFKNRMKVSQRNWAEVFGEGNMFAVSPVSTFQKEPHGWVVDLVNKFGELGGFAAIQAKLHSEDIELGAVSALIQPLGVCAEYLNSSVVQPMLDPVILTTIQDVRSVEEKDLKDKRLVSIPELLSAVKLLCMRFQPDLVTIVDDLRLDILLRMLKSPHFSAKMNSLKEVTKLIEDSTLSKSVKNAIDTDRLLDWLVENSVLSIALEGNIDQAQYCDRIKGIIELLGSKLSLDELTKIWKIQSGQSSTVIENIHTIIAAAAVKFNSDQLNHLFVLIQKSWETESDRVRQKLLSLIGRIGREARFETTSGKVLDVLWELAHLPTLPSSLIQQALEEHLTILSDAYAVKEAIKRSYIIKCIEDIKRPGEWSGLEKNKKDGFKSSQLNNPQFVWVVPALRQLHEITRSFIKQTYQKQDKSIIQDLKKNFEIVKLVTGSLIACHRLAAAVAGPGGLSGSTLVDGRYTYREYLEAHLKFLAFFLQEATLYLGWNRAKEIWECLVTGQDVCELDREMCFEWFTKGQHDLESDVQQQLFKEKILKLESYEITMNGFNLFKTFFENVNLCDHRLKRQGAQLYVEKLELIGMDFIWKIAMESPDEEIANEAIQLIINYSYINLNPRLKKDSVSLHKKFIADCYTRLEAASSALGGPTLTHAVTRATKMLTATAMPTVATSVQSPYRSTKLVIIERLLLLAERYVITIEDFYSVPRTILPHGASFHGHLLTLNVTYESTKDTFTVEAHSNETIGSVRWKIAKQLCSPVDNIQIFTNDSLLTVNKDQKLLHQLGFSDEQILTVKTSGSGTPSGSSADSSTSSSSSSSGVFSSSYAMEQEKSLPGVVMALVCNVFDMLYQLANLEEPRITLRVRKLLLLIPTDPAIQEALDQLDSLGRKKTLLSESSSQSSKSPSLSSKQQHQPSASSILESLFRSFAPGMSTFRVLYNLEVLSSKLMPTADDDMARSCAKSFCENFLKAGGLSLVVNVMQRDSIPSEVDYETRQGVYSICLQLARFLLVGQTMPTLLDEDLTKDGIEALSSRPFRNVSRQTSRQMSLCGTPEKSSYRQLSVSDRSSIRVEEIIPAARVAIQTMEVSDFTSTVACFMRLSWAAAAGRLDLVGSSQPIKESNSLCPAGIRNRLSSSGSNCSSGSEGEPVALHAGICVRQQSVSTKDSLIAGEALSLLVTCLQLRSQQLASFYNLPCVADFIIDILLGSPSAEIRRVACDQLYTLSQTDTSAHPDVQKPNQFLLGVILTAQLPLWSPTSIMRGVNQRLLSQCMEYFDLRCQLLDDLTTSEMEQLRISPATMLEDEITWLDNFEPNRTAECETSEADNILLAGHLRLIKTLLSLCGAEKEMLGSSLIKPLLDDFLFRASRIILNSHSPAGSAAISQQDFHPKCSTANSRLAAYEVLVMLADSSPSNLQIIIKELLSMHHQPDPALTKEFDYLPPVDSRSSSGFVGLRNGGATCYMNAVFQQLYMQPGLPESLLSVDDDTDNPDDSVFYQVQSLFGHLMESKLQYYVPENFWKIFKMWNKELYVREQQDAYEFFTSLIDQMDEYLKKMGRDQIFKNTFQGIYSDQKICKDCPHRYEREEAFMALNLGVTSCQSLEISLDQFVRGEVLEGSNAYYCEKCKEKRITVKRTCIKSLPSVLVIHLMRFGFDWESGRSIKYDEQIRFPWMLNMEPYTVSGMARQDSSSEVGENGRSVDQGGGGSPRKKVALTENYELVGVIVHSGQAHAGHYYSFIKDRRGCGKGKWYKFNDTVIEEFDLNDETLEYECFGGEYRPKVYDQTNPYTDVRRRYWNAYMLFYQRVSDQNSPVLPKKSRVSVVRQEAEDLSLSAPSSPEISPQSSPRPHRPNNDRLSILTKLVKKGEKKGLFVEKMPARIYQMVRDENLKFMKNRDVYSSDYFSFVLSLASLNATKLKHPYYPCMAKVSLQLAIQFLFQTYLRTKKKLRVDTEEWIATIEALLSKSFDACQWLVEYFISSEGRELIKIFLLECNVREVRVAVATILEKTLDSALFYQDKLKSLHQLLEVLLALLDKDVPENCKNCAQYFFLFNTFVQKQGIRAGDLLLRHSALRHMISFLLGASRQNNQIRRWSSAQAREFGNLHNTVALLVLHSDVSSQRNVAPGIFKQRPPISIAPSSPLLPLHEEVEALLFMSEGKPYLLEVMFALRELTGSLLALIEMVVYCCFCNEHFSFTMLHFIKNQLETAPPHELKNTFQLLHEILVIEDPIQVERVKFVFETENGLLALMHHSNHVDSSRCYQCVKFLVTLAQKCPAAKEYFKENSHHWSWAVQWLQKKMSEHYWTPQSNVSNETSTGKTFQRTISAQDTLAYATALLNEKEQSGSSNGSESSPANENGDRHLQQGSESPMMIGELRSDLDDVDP

Cc1ccc(CNC(=O)CCl)nc1C.Cl
inactive: USP19 -0.0635 | USP22 0.00229 | USP24 -0.467 | USP25 -0.436 | USP28 -0.456

Source: the supplement of paper PMC11732987, “Enantioselective OTUD7B fragment discovery through chemoproteomics screening and high-throughput optimisation” (Communications Chemistry, 2025)
